# Screening data deposited in PubChem BioAssay by The Scripps Research Institute Molecular Screening Center.
# TEAD-YAP block: TEAD-YAP interaction inhibition, primary screen, TEAD-YAP interaction inhibitor project, luminescence, HEK-TIYL cells; inhibition, % at 9.12 µM; AID 1259422, 2018; TEAD-Gal4/YAP UAS-luciferase luminescence; 640,000 compounds, 1.4% hits; in the data active = inhibition above about 32%;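 note: 0% = median of test compound wells and 100% = reference inhibitor wells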
# GPR151 activ: activators of human GPR151, primary screen, cell-based, PathHunter beta-arrestin, luminescence. G-protein coupled receptor 151 (Homo sapiens), Q8TDV0. PathHunter beta-arrestin GPR151 cells. activation, % at 11.2 µM. 650,000 compounds, 1% hits; in the data active = activation above about 4.9%;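 note: 0% = median of compound wells and 100% = cells with positive control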
# MITF primary: MITF inhibitors, primary screen, biochemical, AlphaScreen, human. Microphthalmia-associated transcription factor (Homo sapiens), O75030. inhibition, % at 2.6 µM. AlphaScreen MITF homodimerization, bead proximity signal. 650,000 compounds, 0.91% hits. AID 1259374, 2018; in the data active = inhibition above about 50%;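 note: 0% = vehicle wells with protein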
# Target sequence (O75030 whole entry, looked up): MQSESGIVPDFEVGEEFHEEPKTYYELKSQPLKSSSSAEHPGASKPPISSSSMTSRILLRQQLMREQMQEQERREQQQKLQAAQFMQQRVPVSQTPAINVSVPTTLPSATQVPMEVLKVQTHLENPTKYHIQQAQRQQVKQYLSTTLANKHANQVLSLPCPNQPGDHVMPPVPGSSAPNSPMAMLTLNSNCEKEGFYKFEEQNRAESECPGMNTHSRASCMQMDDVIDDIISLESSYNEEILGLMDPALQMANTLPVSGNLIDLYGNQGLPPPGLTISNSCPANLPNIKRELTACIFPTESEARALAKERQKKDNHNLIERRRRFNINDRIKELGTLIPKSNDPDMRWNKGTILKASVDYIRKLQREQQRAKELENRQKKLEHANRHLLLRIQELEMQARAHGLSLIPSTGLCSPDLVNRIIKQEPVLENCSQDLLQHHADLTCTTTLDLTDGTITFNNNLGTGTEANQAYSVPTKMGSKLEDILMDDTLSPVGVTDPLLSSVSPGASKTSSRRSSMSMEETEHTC
# FBW7 activator: FBW7 E3 ligase activators, primary screen, biochemical, AlphaScreen, human | F-box/WD repeat-containing protein 7 (Homo sapiens), Q969H0 | AlphaScreen FBW7–phospho-cyclin E peptide binding, activator screen | normalized activity (activation), % at 26.1 µM | 650,000 compounds, 0.13% hits | AID 1259310, 2017; in the data active = normalized activity above about 1.9%;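 note: purified mutant Fbw7 with reduced substrate affinity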
# MITF inh conf: MITF inhibitors, retest of hits, confirmation, biochemical, AlphaScreen, triplicate; AID 1259372, 2018; 4,700 compounds, 16% hits; inhibition, % at 2.6 µM; shares compounds with MITF primary; AlphaScreen MITF homodimerization, biotin/His-MITF beads;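 active = inhibition above a cutoff derived from the DMSO control wells, cut at about 28% in these data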;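 note: 0% = MITF dimer wells with DMSO only; inhibitors lower the bead chemiluminescence by keeping MITF from dimerizing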
# AlphaScreen DR: AlphaScreen optical interference compounds, dose response, counter-screen, biochemical, HTS. AlphaScreen optical interference counterscreen, cell-free. shares compounds with MITF primary. IC50, µM. AID 1259373, 2018. 480 compounds, 6% hits; call rule not given here
# AlphaScreen intf2: AlphaScreen optical interference compounds, counter-screen for MITF inhibitor project, biochemical, triplicate; shares compounds with MITF primary; AID 1259376, 2018; LysRS AlphaScreen counterscreen, signal interference; 4,700 compounds, 7.6% hits; inhibition, % at 2.6 µM;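 active = inhibition above a cutoff derived from the DMSO control wells, cut at about 30% in these data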
# GPR151 confirm: GPR151 activators, triplicate retest, confirmation, cell-based, PathHunter beta-arrestin, luminescence; shares compounds with GPR151 activ; GPR151 PathHunter beta-arrestin cells, 90 min; % of EA-reagent control over plate median; activation, % at 11.2 µM; 6,700 tested, under 10 active;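 active = mean percent activation across replicates above the confirmation screen cutoff of 4.91%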
# GPR119 ag: GPR119 activators in beta-arrestin cells, counter-screen for GPR151 activator project, cell-based, PathHunter beta-arrestin, luminescence, triplicate | shares compounds with GPR151 activ | 90 min; 0 = compound-well median, 100 = enzyme-acceptor control | activation, % at 11.2 µM | 6,700 compounds, 0.3% hits | AID 1508611, 2020;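 active = mean percent activation in the counterscreen above 29.09%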;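 note: counterscreen on off-target GPR119 to flag nonselective hits from the GPR151 activator screen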
# Numbers without * were called inactive; . = not tested or not shown. Hits are enriched below; roughly 3.4% of the tested compounds scored in any of these assays.
SMILES,TEAD-YAP block,GPR151 activ,MITF primary,FBW7 activator,MITF inh conf,AlphaScreen intf2,GPR151 confirm,GPR119 ag,others
O=C(c1ccc(Cn2ccnc2)cc1)N1CCN(Cc2nc3ccccc3[nH]2)CC1,-2.6,-0.5,87.3*,-0.5,4.2,13.7,.,.,
COc1ccc2oc(=O)c(C(=O)Nc3cccc(Cl)c3)cc2c1,-11.3,-0.1,-2.2,-0.1,.,.,.,.,
Cc1ccc(C(=O)COC(=O)C(C(C)C)N2C(=O)C3C4C=CC(C4)C3C2=O)cc1[N+](=O)[O-] (stereo unspecified),-2.6,1.8,82.0*,-0.1,7.5,10.7,.,.,
Cc1ccccc1OCCOCCn1cnc2ccccc21,15.1,4.9*,71.9*,-0.1,14.4,19.3,0.0,13.6,
CC(=O)c1cccc(OCCCCN2CCN(C)CC2)c1,7.5,5.1*,55.0*,-0.2,3.2,15.8,0.2,6.2,
O=C1NC2(CCN(Cc3cccc4cccnc34)CC2)Oc2ccccc21,-5.8,0.3,-7.1,-0.1,.,.,.,.,
CCOc1ccccc1CN1CCC(N2CCCC2)CC1,0.5,9.2*,56.0*,-0.2,-10.9,-6.5,-0.9,-10.2,
CCN1CCN(CCOc2c(OC)cccc2OC)CC1,1.1,0.9,82.0*,0.0,7.4,15.7,.,.,
COc1ccc(OC)c(CN2CCN(Cc3ccc(C)cc3)CC2)c1,-3.1,5.5*,83.3*,-0.1,0.8,7.1,-1.2,-18.9,
Cc1ccc(S(=O)Cc2ccc(C(=O)N3CCN(C(=O)c4ccco4)CC3)o2)cc1 (stereo unspecified),4.4,0.2,7.5,0.1,.,.,.,.,
C=CCn1c2cc(C)oc2c2cnn(CC(=O)OC)c(=O)c21,-15.7,-0.2,-4.9,-0.2,.,.,.,.,
O=C1Nc2ccc(S(=O)(=O)NCc3ccccc3)cc2C1=O,12.0,6.1*,78.9*,-0.1,57.5*,13.0,-0.3,-10.0,AlphaScreen DR=>6.08
Cc1ccc(N2C(=O)c3ccccc3NC2c2cccc([N+](=O)[O-])c2)cc1 (stereo unspecified),-8.9,8.6*,62.7*,-0.1,77.3*,6.0,-0.4,-12.5,AlphaScreen DR=>5.15
CCOc1ccc(-n2nc(C(=O)Nc3ccccc3F)c3ccccc3c2=O)cc1,-5.3,-0.5,0.7,0.6,.,.,.,.,
CCN1CCN(CCOc2cc(C)ccc2C)CC1,4.4,16.8*,64.5*,-0.4,6.4,11.9,0.1,-2.5,
N#C/C(=C\c1c(Oc2ccccc2)nc2ccccn2c1=O)C(=O)N1CCOCC1,21.0,0.4,-8.8,0.1,.,.,.,.,
O=S(=O)(O)c1ccc(N/N=C/C2=C(N3CCOCC3)C(=C\c3ccccc3)/CC2)cc1,0.2,-1.4,-4.8,0.0,.,.,.,.,
c1cc(-c2ccc3cnc(Nc4ccc(-n5cnc(N6CCOCC6)n5)cc4)nc3c2)ccn1,-40.3,-1.4,16.1,-0.1,.,.,.,.,
O=C(CC(NCc1ccccn1)C(=O)O)Nc1cc(Cl)ccc1Cl (stereo unspecified),-5.9,0.8,104.2*,-0.2,75.4*,100.3*,.,.,
COc1ccc(-c2n[nH]c3c2C(c2ccc(F)cc2)NC3=O)cc1 (stereo unspecified),14.3,1.8,4.2,-0.1,.,.,.,.,
Clc1cc2c(c3ncccc13)OCN(CCCN1CCOCC1)C2,26.9,5.2*,92.0*,-0.4,102.3*,100.3*,-0.5,3.4,
Cc1ccc(S(=O)(=O)N2CCn3cccc3C2c2ccc(F)cc2)cc1 (stereo unspecified),-4.0,-0.1,2.5,-0.4,.,.,.,.,
COc1cc(OC)c(OC)cc1CN1CCN(C2CCN(Cc3ccccc3)CC2)CC1,-1.8,-1.9,58.5*,0.2,1.8,1.3,.,.,
Cc1ccc(NC(=O)C(CC(C)C)N2C(=O)c3ccccc3C2=O)cc1 (stereo unspecified),-1.9,-1.3,20.1,0.4,.,.,.,.,
FC(F)(F)c1cccc(OCCCCNCCN2CCOCC2)c1,7.4,5.8*,65.1*,0.0,-1.8,8.8,0.2,-4.7,
SMILES,TEAD-YAP block,GPR151 activ,MITF primary,FBW7 activator,MITF inh conf,AlphaScreen intf2,GPR151 confirm,GPR119 ag,others
Cc1cc2cc3c(cc2n2c(=O)n(Cc4cccnc4)nc12)OCO3,-20.5,-1.3,14.2,0.8,.,.,.,.,
CCOC(=O)N1CC(=O)Nc2ccccc2S1(=O)=O,0.6,10.6*,66.4*,0.9,17.1,17.3,0.3,10.4,
COc1ccc(-c2cc(CC(=O)NC3CCCC3)no2)cc1OC,5.2,0.6,-13.3,0.2,.,.,.,.,
O=C(CSc1ccc(Cl)cc1)N1CCN(c2nc3ccccc3s2)CC1,-9.6,-1.1,9.1,0.1,.,.,.,.,
CCN(CC)C(=O)C1c2cc(OC)c(OC)cc2C(=O)N2CCc3ccccc3C12 (stereo unspecified),-0.3,0.3,-2.6,-0.1,.,.,.,.,
CCC1=NN2C(=N)/C(=C/c3cn(CCOc4ccccc4C(C)CC)c4ccccc34)C(=O)N=C2S1 (stereo unspecified),-4.9,1.3,-4.0,0.1,.,.,.,.,
O=C1CC(c2cccs2)Cc2nc(N3CCOCC3)ncc21 (stereo unspecified),9.9,1.2,1.8,0.6,.,.,.,.,
COc1ccccc1/C=C/CN1CCN(Cc2ccc3c(c2)OCO3)CC1,-2.6,6.1*,69.4*,-0.1,-1.5,1.3,0.1,-8.0,
CC(=O)c1cccc(NC(=O)COC(=O)c2ccc(Cl)c(N)c2)c1,-3.3,-0.3,-2.9,-0.1,.,.,.,.,
CN(Cc1ccc(C(=O)NCc2ccccc2Cl)c(=O)[nH]1)Cc1nccn1C,2.0,-0.7,51.6*,-0.1,37.7*,77.6*,.,.,
CCc1cc(OCCCCN2CCNCC2)ccc1Cl,-14.9,6.4*,54.4*,0.0,1.7,-1.0,-0.1,4.7,
c1cncc(CN2CCN(Cc3cccc4ccccc34)CC2)c1,-3.5,11.5*,83.3*,-0.2,4.2,1.4,-1.1,-20.0,
Cc1ncc2c(NCCc3ccccc3)nc3ccccc3n12,-13.7,-2.4,3.0,-0.3,.,.,.,.,
COc1ccc(S(=O)(=O)N(CC(=O)O)Cc2ccccc2)cc1C,11.9,-0.8,-13.7,-0.1,.,.,.,.,
COc1ccc(CNC(=O)CCSC)cc1OC,1.5,-0.7,-4.8,0.1,.,.,.,.,
COc1ccccc1CC(=O)N1CC[C@@H]2[C@H](CCCN2C(=O)c2occc2C)C1,6.1,7.3*,51.6*,0.0,-6.4,-0.1,-0.1,7.5,
O=C1OC(c2ccccc2F)=N/C1=C\c1ccc(Cl)c(Cl)c1,-7.3,1.0,3.2,0.0,.,.,.,.,
